Compound activity (PubChem BioAssay)
G9a block = qHTS Assay for Inhibitors of Histone Lysine Methyltransferase G9a. Histone-lysine N-methyltransferase EHMT2 (Homo sapiens), Q96KQ7. G9a H3K9 monomethylation, AlphaScreen, 2 h. Potency, µM (titrated, usually from 102 µM), without a hit: at the highest dose activity, negative = inhibition, hits mostly inhibitors. hit rate 8.8% among 350,000; also: % is scaled to controls: 0 for no effect and ±100 for the full control effect; nearly all actives have a fitted effect of over 75% in size
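Chemiluminescent proximity detection of H3K9 monomethylation, read after 10 min bead incubation in the dark. Reaction: 20 nM G9a, 500 nM biotin-H3K9 peptide, 20 uM SAM cofactor, 2 h, room temperature, following 15 min enzyme-compound preincubation.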
BAZ2B block = qHTS Assay for Inhibitors of BAZ2B; Bromodomain adjacent to zinc finger domain protein 2B (Homo sapiens), Q9UIF8; AlphaScreen BAZ2B-H3K14Ac peptide displacement; Potency, µM (series often up to 114 µM), without a hit: at the highest dose activity change, negative = inhibition, most hits filed as inhibitors; hit rate 4.4% among 360,000; AID 504333, 2011; also: % is scaled to controls: 0 for no effect and ±100 for the full control effect; nearly all actives have a fitted effect of over 60% in size
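BAZ2B 50 nM plus b-H3(5-23)K14Ac 50 nM, PBS pH 7.4/0.01% Tween-20, 30 min RT; compound added (max 110 uM), 30 min RT; streptavidin donor/Ni-chelate acceptor beads 10 ug/mL final, 20 min dark; AlphaScreen read.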
L3MBTL1 block = qHTS Assay for the Inhibitors of L3MBTL1. Lethal(3)malignant brain tumor-like protein 1 (Homo sapiens), Q9Y468. AlphaScreen L3MBTL1–H3K9me1 peptide binding. Potency, µM (titrated, usually from 57.1 µM), for the others: at the top dose activity, negative = inhibition, actives largely listed as inhibitors. hit rate 0.66% among 230,000. AID 485360, 2010; also: % is scaled to controls: 0 for no effect and ±100 for the full control effect; nearly all actives have a fitted effect of over 60% in size
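AlphaScreen assay: L3MBTL1 (50 nM final) was preincubated 30 min at room temperature with biotinylated H3(1-15)K9me1 peptide (75 nM final), then 30 min with library compounds; streptavidin donor and nickel chelate acceptor beads (10 ug/mL final) added, 30 min dark.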
JMJD2A Tudor inh = qHTS Assay for Inhibitors of JMJD2A-Tudor Domain. Lysine-specific demethylase 4A (Homo sapiens), O75164. AlphaScreen JMJD2A-Tudor / H3K4me3 peptide binding. Potency, µM (series often up to 114 µM), inactives show at the top dose activity change, negative = inhibition, hits mostly inhibitors. hit rate 4.4% among 390,000. AID 504339, 2011; also: % is scaled to controls: 0 for no effect and ±100 for the full control effect; nearly all actives have a fitted effect of over 50% in size
HP1b chromo inh = HTS for Inhibitors of HP1-beta Chromodomain Interactions with Methylated Histone Tails; Chromobox protein homolog 1 (Homo sapiens), P83916; AlphaScreen HP1-beta / biotin-H3K9me3 peptide binding; Potency, µM (series often up to 114 µM), for inactives: top-dose activity change, negative = inhibition, hits mostly inhibitors; hit rate 0.56% among 390,000; also: nearly all actives have a fitted effect of over 70% in size
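HP1-beta protein (50 nM final) preincubated 30 min at room temperature with biotinylated H3(1-18)K9me3 peptide (50 nM) in PBS pH 7.4, 0.01% Tween-20, then compound added for 30 min. AlphaScreen streptavidin donor/nickel chelate acceptor beads (10 ug/mL final), 30 min dark, luminescence read.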
An asterisk follows results filed as active; ? = inconclusive; . = not tested or not shown; [ ] = dose if it differs, or a comment. The list is not random: actives were taken first. Their share in the collection is about 11%. Calls follow the shape of the dose curve; as a rule, active = well fitted inhibition curve with a large enough effect; inconclusive = small, poorly fitted or top-dose-only effect; inactive = no such curve, though single readings can be large or run the other way. Potency is read from the fitted curve at half-maximal effect.

SMILES	G9a block	BAZ2B block	L3MBTL1 block	JMJD2A Tudor inh	HP1b chromo inh
CCOC(=O)c1c(C)[nH]c(N=Nc2ccccc2C)c1C	16µM*	32µM*	.	25µM*	-35%
CSc1nc(C(=O)N2CCc3c([nH]c4ccccc34)C2c2ccccn2)cs1 (centres undefined)	?	32µM*	-24%	50µM*	-19%
O=C1CCc2nc3ccccc3c(=O)n2N1	-50%[12.7 µM]	56µM*	22%	?	27%
COc1ccc2ccccc2c1CNCc1ccc(C)cc1	50µM*	?	-8%	22µM*	?
CC(=O)N1CN(CCCn2ccnc2)Cc2c1sc1c2CCCC1	-8%[2.33 µM]	?	-6%	-20%[11.4 µM]	40%
O=c1[nH]c(/C=C/c2ccccc2)c([N+](=O)[O-])c(=O)[nH]1	-45%	-4%	3%	-14%	20%
O=C(CC1C(=O)OCCN1Cc1ccccc1)Nc1cccc(C(F)(F)F)c1 (centres undefined)	-60%[59 µM]	-13%	.	-10%	47%
Cc1ccc(NC(=O)Cc2ccccc2F)cc1S(=O)(=O)N1CCCCCC1	9%[12.7 µM]	-3%	-3%	1%	47%
CCCCC[n+]1cccc2c3ccccc3ccc21	50µM*	34%	.	?	14%
COc1ccc(-c2cc(C(=O)Nc3ccc(S(=O)(=O)Nc4ncccn4)cc3)c3ccccc3n2)cc1	?	-2%	1%	-11%	36%
CCCCn1c(N)c(N(CCC(C)C)C(=O)C2CC(=O)N(c3cccc(SC)c3)C2)c(=O)[nH]c1=O (centres undefined)	14µM*	-4%	-11%	-13%	30%
c1cnc(N2CCN(Cc3ccc4c(c3)OCO4)CC2)nc1	1%[59 µM]	-17%	-2%	-17%	22%
CCNc1ncc2nc(-c3ccc(Cl)cc3)c(=O)n(CCC#N)c2n1	-28%[0.501 µM]	.	.	.	.
CCOc1ccc(-c2cn3c(n2)sc2cc(C(=O)NC(C)C45CC6CC(CC(C6)C4)C5)ccc23)cc1 (centres undefined)	34%[59 µM]	0%	.	1%	68%
S=c1[nH]c2ccccc2n1CCc1ccncc1	.	.	.	?	45%
Cn1c(SCc2nc3ccccc3s2)nnc1-c1cccs1	45µM*	4%	-2%	-33%	3%
Cc1c(-c2n[nH]c(=S)n2-c2ccc(Br)cc2)nnn1-c1ccc(Cl)cc1	?	-37%	-12%	?	3%
Cc1nn(-c2ccccc2)c2c1C(c1ccc(Br)s1)C(C#N)=C(N)O2 (centres undefined)	16µM*	11µM*	?	13µM*	?
CC1=C(c2ccc(Cl)cc2)S(=O)(=O)NC1=NCCCN1CCN(c2cc(C)ccc2C)CC1	?	-21%	.	16µM*	25%
Cc1ccc(CCNC(=O)c2cc3cc(S(=O)(=O)N4CCCCC4)ccc3n2C)cc1	7%[59 µM]	0%	.	-2%	27%[57 µM]
CNCCC=C1c2ccccc2C=Cc2ccccc21	3%[21.5 µM]	.	.	-15%	39%
COC(=O)CCN1CCC2CC1c1cc(Cl)ccc12 (centres undefined)	.	.	.	-8%	29%
O=C(CCCSc1nc2ccccc2s1)NCc1ccco1	79µM*	-1%	-3%	-11%	0%
CC(=O)Nc1ccc(/C=C2\Sc3ccccc3C2=O)cc1	0%	?	1%	4%	27%
O=C(O)c1ccccc1Nc1ccc([N+](=O)[O-])c2nonc12	45µM*	40µM*	.	-31%	?
SMILES	G9a block	BAZ2B block	L3MBTL1 block	JMJD2A Tudor inh	HP1b chromo inh
COc1ccc(-n2c(C)cc(/C=C3\SC(=S)N(Cc4ccco4)C3=O)c2C)cc1	25µM*	?	-10%	?	-5%
Cc1noc(C)c1CSCc1ccc(Cl)cc1	1%	-6%	27%	29%	89%
CCc1ccc2[nH]c(=O)c(C(c3nnnn3CCOC)N3CCN(c4ccc(F)cc4)CC3)cc2c1 (centres undefined)	?	?	.	-25%[11.4 µM]	-20%
COc1ccc(CNC(=O)c2ccc3c(c2)NC(=O)C(CS(=O)(=O)Cc2ccccc2Cl)N3)cc1 (centres undefined)	11µM*	8%[57.1 µM]	.	-30%	-8%
S=c1[nH]nc(-c2ccncc2)n1/N=C/c1cn(-c2ccccc2)nc1-c1ccc(Cl)cc1	-12%	-4%	.	-35%	12%
C/C(CC(=O)Nc1cc(C)ccn1)=N\NC(=O)c1cccc(C)c1	103%[59 µM]	89µM*	.	-12%	18%
CCOCCCn1c(=S)[nH]c2cc(C(=O)N3CCC(C(N)=O)CC3)ccc2c1=O	35µM*	?	10%	8.9µM*	19%
CCOC(=O)/C(=N\Nc1ccc(OC)cc1)c1csc(Nc2ccccc2)n1	-14%[12.7 µM]	?	.	40µM*	-20%
Oc1ccc(-c2nc(=S)[nH][nH]2)cc1	1.3µM*	-18%	-2%	5µM*	-32%
C=CCNC(=O)CSc1nnc(-c2ccccc2Cl)n1-c1c(C)n(C)n(-c2ccccc2)c1=O	-2%[12.7 µM]	4%	.	0%	37%
Cc1c(Cl)cccc1-c1ccc(C(=O)N2CCN(c3ccc([N+](=O)[O-])cc3)CC2)o1	?	-37%	-1%	-24%	16%
CCOC(=O)C1=C(C)N=c2s/c(=C\c3ccncc3)c(=O)n2C1c1ccc2c(c1)OCO2 (centres undefined)	-34%[12.7 µM]	?	-13%	?	-11%
CCOc1ccc(-c2nnc(-c3ccc(OC)cc3)o2)cc1	-39%[59 µM]	-1%	-3%	-3%	30%
Cc1cc2ccccc2n1-c1ccc(C(=O)N2CCC(C(=O)NCc3ccc(Cl)cc3)CC2)s1	-7%[59 µM]	-22%	.	-20%	10%
c1ccc(Sc2ncccn2)nc1	32µM*	-2%	7%	-9%	17%
CCc1nn2cc(C(=O)c3cc(Cl)ccc3O)cnc2c1-c1ccc(F)cc1	45µM*	?	-17%	50µM*	?
CN(C)c1ccc(NC(=O)CSCc2nc3c(nnn3Cc3ccc(F)cc3)c(=O)[nH]2)cc1	?	?	-95%	50µM*	-25%
